Our source for the outcome and AC50 values is PubChem BioAssay (EPA / NIEHS).

Values joined by “and” are separate entries in the source; they are usually repeats but may differ in a detail not shown here. Equal values may be shown once. A structure can be active in one record and inactive in another. Active and inactive are the calls of the source. The calls were made as follows: active = hit-call score of the fitted dose curve at least 0.9, where 1 is the maximum; inactive = score below 0.9.

A short description of test [1]: APR_HepG2_NuclearSize_72hr: Apredica 72-hour HepG2 Assay for Nuclear Size (AID 2282925). As to conditions: high-content imaging, actives raise or lower the signal. The procedure, abridged:
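HepG2 cells were exposed to compounds at ten concentrations from 0.39 to 200 uM (duplicate, 0.5% DMSO final) for 72 hr. After fixation in 3.7% formaldehyde, nuclei were stained with Hoechst 33342 (2 ug/mL) and imaged at 20x.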

Test [2] in a line: ATG_CRE_CIS: Attagene CIS-FACTORIAL HepG2 Assay for human cAMP Responsive Element (CRE) binding protein 3 (AID 2282926). The conditions noted are these: HepG2 CRE cis-reporter, Attagene multiplexed mRNA; actives raise or lower the signal. The procedure, abridged: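 Human liver HepG2, transient MRTU transfection, 24 h compound exposure. Total RNA → oligo(dT) RT → PCR → 6-FAM primer extension → HpaI cut → CE. Activity called both directions vs DMSO.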

In test [3] the target is CCAAT/enhancer-binding protein beta (Homo sapiens) (UniProt P17676). Description: ATG_C_EBP_CIS: Attagene CIS-FACTORIAL HepG2 Assay for human CCAAT/Enhancer Binding Protein (C/EBP) beta (AID 2282927). As to conditions: HepG2 Attagene cis-factorial transcription factor reporter; actives raise or lower the signal. The procedure, abridged:
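RT-PCR/capillary electrophoresis fluorescence of reporter mRNA, 24 h post-dose, in HepG2 cells carrying transfected cis-promoter reporter units. Bidirectional curve fitting against DMSO baseline captures gain or loss of signal.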

The nature of test [4]: ATG_CMV_CIS: Attagene CIS-FACTORIAL HepG2 Assay for human CMV (Internal Marker) (AID 2282928).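 Also: endpoint acts as a background internal control marker rather than a target.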 The conditions noted are these: HepG2 CMV promoter reporter, transcription factor profiling; actives raise or lower the signal. Put shortly:
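After transient transfection of HepG2 with reporter transcription units driven by cis-regulatory promoters, cells receive test chemical for 24 h. Labeled reporter amplicons, digested with HpaI, are sized and quantified by capillary electrophoresis against DMSO.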

Test [5] in a line: ATG_DR4_LXR_CIS: Attagene CIS-FACTORIAL HepG2 Assay for human Liver X Receptor (LXR), DR4 submotif (AID 2282929). The conditions noted are these: HepG2 Attagene DR4 cis-reporter, mRNA transcription; actives raise or lower the signal. Put shortly:
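Cells were transfected with multiple reporter transcription units, exposed to chemicals for 24 hours, then lysed for RNA. Reporter mRNA induction was measured by RT-PCR with capillary electrophoresis detection and fitted in both directions relative to DMSO.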

Test [6] addresses Aryl hydrocarbon receptor (Homo sapiens) (UniProt P35869). Description: ATG_Ahr_CIS: Attagene CIS-FACTORIAL HepG2 Assay for human Aryl Hydrocarbon Receptor (Ahr) (AID 2282930). The conditions noted are these: HepG2 AhR cis-factorial reporter transcription; actives raise or lower the signal. The procedure, abridged: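 HepG2 cells transiently transfected with cis-element-driven multiplexed reporter transcription units; endogenous transcription factor activity measured as reporter mRNA 24 h after dosing. RT-PCR, 6-FAM labelling, HpaI digestion, capillary electrophoresis; bidirectional fitting versus DMSO baseline.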

The nature of test [7]: ATG_AP_1_CIS: Attagene CIS-FACTORIAL HepG2 Assay for human Activator Protein 1 (AP-1) (AID 2282931). As to conditions: HepG2 Attagene cis-factorial AP-1 reporter mRNA; actives raise or lower the signal. Put shortly:
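Endogenous transcription-factor activity in human HepG2 liver cells is read through a cis-promoter reporter transcript, sampled 24 h after dosing. Detection uses RT-PCR with capillary electrophoresis; values come from bidirectional fitting relative to DMSO.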

Test [8] in a line: ATG_AP_2_CIS: Attagene CIS-FACTORIAL HepG2 Assay for human Activator Protein 2 (AP-2) (AID 2282932). The conditions noted are these: HepG2 AP-2 cis-reporter, Attagene transcription factor profiling; actives raise or lower the signal. The procedure, abridged: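 Bidirectional curve fitting against DMSO was applied to reporter mRNA signals from HepG2 cells 24 h after dosing. Cis-promoter reporter units, transiently transfected, were read by RT-PCR plus capillary electrophoresis.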

Test [9] is described as follows: ATG_BRE_CIS: Attagene CIS-FACTORIAL HepG2 Assay for human Bone Morphogenetic Protein (BMP) Response Element (BRE) (AID 2282933). As to conditions: HepG2 BMP response element reporter, Attagene transcription factor profiling; actives raise or lower the signal. Put shortly:
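A HepG2 multiplex reporter system measured inducible reporter mRNA 24 h post-dosing. Detection: RT-PCR, 6-FAM primer extension, HpaI digestion, capillary electrophoresis. Activity fitted bidirectionally relative to DMSO.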

The target in test [10] is Retinoic acid receptor alpha (Homo sapiens) (UniProt P10276). Description: ATG_DR5_RAR_CIS: Attagene CIS-FACTORIAL HepG2 Assay for human Retinoic Acid Receptor Alpha (RARE), DR5 submotif (AID 2282934). The conditions noted are these: HepG2 Attagene cis-factorial RARE DR5 reporter, mRNA; actives raise or lower the signal. The procedure, abridged: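 HepG2 cells transiently transfected with multiplexed reporter units under cis (DR5 RARE) promoters, so endogenous transcription factor activity is measured. After 24 h compound exposure, reporter mRNA is quantified by RT-PCR with fluorescent labelling and capillary electrophoresis; bidirectional fitting versus DMSO.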

Test [11] addresses Transcription factor E2F1 (Homo sapiens) (UniProt Q01094). Put plainly: ATG_E2F_CIS: Attagene CIS-FACTORIAL HepG2 Assay for human E2F Transcription Factor 1 (AID 2282935). The conditions noted are these: HepG2 Attagene cis-reporter, E2F reporter RNA transcripts; actives raise or lower the signal. The procedure, abridged:
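Multiplexed cis-reporter assay: HepG2, transient transfection, 24 h dosing, mRNA quantitation by labeled RT-PCR and CE.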

Test [12] can be described thus: ATG_E_Box_CIS: Attagene CIS-FACTORIAL HepG2 Assay for human Enhancer Box (E-box) (AID 2282936). The conditions noted are these: HepG2 E-box cis-reporter transcription, actives raise or lower the signal. The procedure, abridged: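 Multiplexed CIS reporter system in transiently transfected HepG2 cells measures native transcription factor activity. Reporter RNA after 24 h exposure is profiled by RT-PCR-capillary electrophoresis.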

Test [13] can be described thus: ATG_M_61_CIS: Attagene CIS-FACTORIAL HepG2 Assay for M61 Transcription Factor (Internal Marker) (AID 2282937). As to conditions: HepG2 Attagene CIS-FACTORIAL M61 internal marker reporter; actives raise or lower the signal. The procedure, abridged: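 Cells were transfected with reporter units under cis-regulatory promoters, treated with chemicals for 24 h, then lysed for RNA. Reporter transcripts were quantified by RT-PCR and capillary electrophoresis, and activity was fitted bidirectionally against DMSO.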

A short description of test [14]: ATG_M_19_CIS: Attagene CIS-FACTORIAL HepG2 Assay for M19 Transcription Factor (Internal Marker) (AID 2282939). The conditions noted are these: HepG2 Attagene CIS-FACTORIAL M19 internal marker reporter; actives raise or lower the signal. Put shortly: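 Chemical-treated HepG2 (24 h) with MRTU constructs; reporter transcripts detected by fluorescent RT-PCR fragment analysis on capillary electrophoresis. Internal background marker, DMSO as baseline.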

The nature of test [15]: ATG_ERE_CIS: Attagene CIS-FACTORIAL HepG2 Assay for Estrogen Response Element (ERE) (AID 2282940). The conditions noted are these: HepG2 ERE cis-reporter, Attagene RNA transcript; actives raise or lower the signal. Put shortly: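 Human liver cells (HepG2) bearing transiently transfected, promoter-regulated reporter units were exposed 24 h. Reporter mRNA induction was detected by capillary electrophoresis of labelled RT-PCR products and fitted bidirectionally to DMSO.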

Test [16] can be described thus: ATG_Ets_CIS: Attagene CIS-FACTORIAL HepG2 Assay for human Erythroblast Transformation Specific (ETS) (AID 2282941). The conditions noted are these: HepG2 ETS cis-reporter transcription, actives raise or lower the signal. Put shortly:
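Human HepG2 hepatoma cells were transiently transfected with promoter-driven reporter constructs and treated for 24 hours. Reporter transcripts were quantified by RT-PCR with fluorescent primer extension; bidirectional curve fitting used DMSO as reference.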

For test [17], the target named is Hepatocyte nuclear factor 3-beta (Homo sapiens) (UniProt Q9Y261). Put plainly: ATG_FoxA2_CIS: Attagene CIS-FACTORIAL HepG2 Assay for human Forkhead box A2 (FOXA2) (AID 2282942). The conditions noted are these: HepG2 cis-reporter transcription factor activity, 24 h; actives raise or lower the signal. The procedure, abridged:
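Endogenous transcription factor activity was read in HepG2 cells carrying transiently transfected cis-promoter reporter units. After 24 h dosing, reporter mRNA was quantified by RT-PCR and capillary electrophoresis, and values fitted bidirectionally versus DMSO.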

A short description of test [18]: ATG_FoxO_CIS: Attagene CIS-FACTORIAL HepG2 Assay for human Forkhead box O (FoxO) (AID 2282943). The conditions noted are these: HepG2 Attagene cis-reporter, FoxO element, mRNA; actives raise or lower the signal. The procedure, abridged:
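HepG2 cells transiently transfected with cis-promoter-driven multiple reporter transcription units; 24 h after chemical dosing, reporter mRNA quantified by RT-PCR, fluorescent primer extension, HpaI digestion and capillary electrophoresis. Bidirectional fitting versus DMSO baseline.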

A short description of test [19]: ATG_EGR_CIS: Attagene CIS-FACTORIAL HepG2 Assay for human Early Growth Response 1 (EGR1) (AID 2282938). As to conditions: HepG2 Attagene CIS-FACTORIAL EGR reporter mRNA; actives raise or lower the signal. The procedure, abridged:
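Endogenous TF activity in HepG2 liver cells was gauged through cis-promoter reporter constructs transiently transfected. After 24 h dosing, reporter mRNA was quantified by RT-PCR and capillary electrophoresis, and curves fitted in both directions versus DMSO.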

Test [20] is described as follows: ATG_GATA_CIS: Attagene CIS-FACTORIAL HepG2 Assay for human GATA Binding Protein (AID 2282944). The conditions noted are these: HepG2 GATA cis-element reporter, Attagene multiplex mRNA; actives raise or lower the signal. Put shortly: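 Transfected cis-reporter HepG2 cells were treated with chemicals for 24 hours. Total RNA was then converted to cDNA, amplified with reporter-specific primers and analysed by fluorescent capillary electrophoresis, using DMSO-treated wells as baseline.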

Transcription factor E2F1 (Homo sapiens), sequence (Q01094 whole entry, looked up): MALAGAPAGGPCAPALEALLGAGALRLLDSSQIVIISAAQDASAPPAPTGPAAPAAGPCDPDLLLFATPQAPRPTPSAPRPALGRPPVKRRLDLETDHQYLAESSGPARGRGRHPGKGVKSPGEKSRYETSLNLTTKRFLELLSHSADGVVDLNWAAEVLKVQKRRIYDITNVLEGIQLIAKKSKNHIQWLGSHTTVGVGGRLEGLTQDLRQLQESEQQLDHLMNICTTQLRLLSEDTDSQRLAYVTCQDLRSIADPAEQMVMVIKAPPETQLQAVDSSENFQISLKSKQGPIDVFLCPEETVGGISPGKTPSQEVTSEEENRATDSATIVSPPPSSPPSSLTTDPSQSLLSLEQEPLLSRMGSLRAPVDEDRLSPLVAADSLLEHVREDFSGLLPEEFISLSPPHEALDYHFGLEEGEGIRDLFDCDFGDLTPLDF
Aryl hydrocarbon receptor (Homo sapiens), sequence (P35869 whole entry, looked up): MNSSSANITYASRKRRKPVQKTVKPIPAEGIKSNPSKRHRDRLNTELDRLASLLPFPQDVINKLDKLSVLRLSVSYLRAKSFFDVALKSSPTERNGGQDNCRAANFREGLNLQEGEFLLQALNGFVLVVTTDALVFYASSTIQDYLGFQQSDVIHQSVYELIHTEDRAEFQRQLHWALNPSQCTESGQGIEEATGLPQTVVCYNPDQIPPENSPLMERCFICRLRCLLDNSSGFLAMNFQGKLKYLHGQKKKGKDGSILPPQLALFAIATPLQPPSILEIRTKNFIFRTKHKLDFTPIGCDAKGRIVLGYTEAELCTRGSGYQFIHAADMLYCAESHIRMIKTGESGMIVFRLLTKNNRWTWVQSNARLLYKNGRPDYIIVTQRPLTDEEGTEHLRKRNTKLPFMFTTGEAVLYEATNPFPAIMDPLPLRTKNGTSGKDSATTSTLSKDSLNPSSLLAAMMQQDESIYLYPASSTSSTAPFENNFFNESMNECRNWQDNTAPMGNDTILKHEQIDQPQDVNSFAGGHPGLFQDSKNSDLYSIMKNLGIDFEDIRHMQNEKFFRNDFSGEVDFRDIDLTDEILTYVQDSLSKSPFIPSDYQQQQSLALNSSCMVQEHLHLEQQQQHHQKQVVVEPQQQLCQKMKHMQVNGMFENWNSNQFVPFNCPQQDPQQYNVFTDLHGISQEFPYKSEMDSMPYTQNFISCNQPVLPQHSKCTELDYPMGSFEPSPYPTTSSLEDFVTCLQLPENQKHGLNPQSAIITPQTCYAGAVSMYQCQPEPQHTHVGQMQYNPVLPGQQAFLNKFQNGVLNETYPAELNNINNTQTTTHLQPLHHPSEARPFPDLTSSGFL
Hepatocyte nuclear factor 3-beta (Homo sapiens), sequence (Q9Y261 whole entry, looked up): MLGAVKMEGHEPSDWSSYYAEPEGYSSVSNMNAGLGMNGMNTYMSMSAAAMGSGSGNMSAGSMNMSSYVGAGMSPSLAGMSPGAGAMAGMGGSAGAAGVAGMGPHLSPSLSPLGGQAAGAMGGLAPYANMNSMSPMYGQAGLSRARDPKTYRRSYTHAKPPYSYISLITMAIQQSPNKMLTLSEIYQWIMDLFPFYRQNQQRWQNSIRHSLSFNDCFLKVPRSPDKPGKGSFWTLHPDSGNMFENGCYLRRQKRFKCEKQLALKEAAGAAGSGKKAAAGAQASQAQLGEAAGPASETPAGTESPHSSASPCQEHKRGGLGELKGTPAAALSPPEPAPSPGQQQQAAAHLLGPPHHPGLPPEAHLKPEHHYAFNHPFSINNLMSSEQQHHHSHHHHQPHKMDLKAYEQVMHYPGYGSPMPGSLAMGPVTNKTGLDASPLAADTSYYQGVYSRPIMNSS
Retinoic acid receptor alpha (Homo sapiens), sequence (P10276 whole entry, looked up): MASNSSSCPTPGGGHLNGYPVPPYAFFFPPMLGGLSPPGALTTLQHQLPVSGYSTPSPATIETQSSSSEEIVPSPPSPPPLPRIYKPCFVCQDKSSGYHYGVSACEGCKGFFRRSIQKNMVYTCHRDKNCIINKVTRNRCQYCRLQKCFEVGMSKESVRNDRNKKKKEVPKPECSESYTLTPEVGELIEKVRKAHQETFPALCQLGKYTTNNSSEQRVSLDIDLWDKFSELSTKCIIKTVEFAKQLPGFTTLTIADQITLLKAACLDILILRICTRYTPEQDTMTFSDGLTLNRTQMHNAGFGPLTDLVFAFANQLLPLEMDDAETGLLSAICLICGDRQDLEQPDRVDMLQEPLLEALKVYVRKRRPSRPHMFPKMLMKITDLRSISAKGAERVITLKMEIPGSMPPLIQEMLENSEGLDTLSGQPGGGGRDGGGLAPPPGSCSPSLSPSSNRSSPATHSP
CCAAT/enhancer-binding protein beta (Homo sapiens), sequence (P17676 whole entry, looked up): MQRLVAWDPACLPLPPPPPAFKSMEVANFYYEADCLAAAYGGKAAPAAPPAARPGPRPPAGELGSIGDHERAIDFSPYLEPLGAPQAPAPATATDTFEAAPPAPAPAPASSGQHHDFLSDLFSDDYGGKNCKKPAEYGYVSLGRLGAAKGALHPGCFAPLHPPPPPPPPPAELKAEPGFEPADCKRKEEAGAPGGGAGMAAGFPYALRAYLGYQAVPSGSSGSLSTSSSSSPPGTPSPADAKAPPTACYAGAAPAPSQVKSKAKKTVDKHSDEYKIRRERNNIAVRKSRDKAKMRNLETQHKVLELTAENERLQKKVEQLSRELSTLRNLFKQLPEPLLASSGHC

For `COC(=O)c1ccccc1C(=O)O`, the outcome in test [1], in test [2], in test [3], in test [4], in test [5] and in [6] was inactive. Further, the outcome in test [7], in [8], in test [9], in [10], in [11] and in [12] was inactive. The outcome in [13], in [14], in test [15], in [16], in test [17] and in [18] was inactive.
Take `CC(C)(c1ccc(O)cc1)c1ccc(O)cc1`: the result in test [1], in test [2], in [3], in test [4], in [5] and in test [6] was inactive. Also, the result in test [8], in test [9], in [10], in test [11], in test [12] and in test [13] was inactive. Also, the compound was classed as inactive in test [14], in [16], in test [17] and in [18]. The concentration at half-maximal activity (AC50) in [2] was 64.3 µM (active) and 25.5 µM (active) and 22.7 µM (active); in test [3], 33.4 µM (active); in test [4], 50 µM (active) [middle of 6 runs]; in [6], 26.9 µM (active) and 49.5 µM (active) and 23.6 µM (active); in [8] it was 121 µM (active) and 148 µM (active) and 101 µM (active); in [9], 155 µM (active). Moreover, the AC50 was 101 µM (active) and 33.7 µM (active) in test [16]; 58.2 µM (active) in [17]; 57.7 µM (active) in [18].
Regarding `CCOC(=O)C(C)Oc1ccc(Oc2nc3ccc(Cl)cc3o2)cc1` (stereo not drawn), the compound was called inactive in [1], in [2], in test [3], in test [4], in [5] and in test [6]. In addition, the outcome in test [7], in test [8], in [9], in test [10], in [11] and in test [12] was inactive. For the same compound, the compound was classed as inactive in [13], in test [14], in test [16], in test [17] and in test [18].
On to `CCC(C)OC(=O)N1CCCCC1CCO` (stereo not drawn), for which the outcome in test [1], in test [2], in test [3], in test [4], in test [5] and in test [6] was inactive. Further, the compound was called inactive in [7], in test [8], in test [9], in [10], in [11] and in [12]. In addition, the compound was classed as inactive in test [13], in [14], in [16], in test [17] and in [18].
On to `OB(O)O`, for which the compound was classed as inactive in test [1], in test [2], in [3], in test [4], in [5] and in test [6]. Moreover, the compound was called inactive in test [7], in test [8], in [9], in test [10], in [11] and in test [12]. For the same compound, the result in [13], in test [19], in test [14], in test [15], in test [16] and in [17] was inactive. For the same compound, the result in test [18] and in test [20] was inactive.
Regarding `S=C(S)NCCNC(=S)S.[Mn+2].[S-]C([S-])=NCCN=C([S-])[S-].[Zn+2]`, the half-maximal activity concentration (AC50) in test [1] is 80.6 µM (active); in test [2], 10.1 µM (active) and 9.92 µM (active); in [4] it was 231 nM (active) and 1.21 µM (active) and 343 nM (active); in test [5], 8.2 µM (active) and 50 µM (active) and 67.7 µM (active); in [6], 20.7 µM (active) [middle of 4 runs]; in [8], 4.93 µM (active). For the same compound, the compound was classed as inactive in [1], in test [2], in test [3], in [4], in test [5] and in test [6]. Moreover, the compound was classed as inactive in [8], in [9], in test [11], in test [12], in [13] and in test [14]. Moreover, the result in test [16], in test [17] and in [18] was inactive.
